Bioassay records deposited in PubChem BioAssay by several laboratories.
CHOP inhibitor: inhibitors of CHOP promoter induction, primary screen, cell-based, unfolded protein response, luciferase reporter; 220,000 compounds, 3.8% hits; CHO-K1 CHOP-promoter luciferase, tunicamycin-induced, 15-18 h; inhibition, % at 10 µM;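 active means compounds that reduced the stress-induced luciferase reporter signal by more than about 70% of percent inhibition, limit read from the data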
Peg3 prom inh: Peg3 promoter-driven luciferase inhibitors, primary screen, cell-based, HeLa, luciferase luminescence; inhibition, % at 20 µM; HeLa PEG-Prom luciferase reporter, overnight; 360,000 compounds, 1.7% hits;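 active means inhibition of at least 50% at 20 µM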
CF NFkB block: inhibitors of PAF-induced NF-kB signaling, primary screen, cell-based, GFP fluorescence, uHTS. KKLEB NF-kB-GFP reporter, GFP fluorescence overnight. inhibition, % at 5 µM. 360,000 compounds, 0.86% hits. AID 588850, 2011;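 active means at least 50% inhibition at 5 µM, scaled per plate between neutral and stimulator controls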;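 further: PAF is a Pseudomonas aeruginosa culture filtrate used as stimulus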
KKLEB cytotox: cytotoxicity in KKLEB CF airway cells, primary screen, cytotoxicity control for CF NF-kB inhibitor project, cell-based, uHTS, fluorescence assay plates; activity change (cytotoxicity), % at 5 µM; KKLEB CF airway cells viability, ATPlite luminescence, overnight; stronger effect = lower value; cells stimulated with P. aeruginosa culture filtrate; 360,000 compounds, 0.36% hits; AID 602141, 2011;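 active means corrected activity change at or below -50% at 5 µM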
HIF-2a block: HIF-2a reporter inhibitors, primary screen, luminescence, 786-0 RCC cells; inhibition, % at 18.8 µM; 786-0 RCC cells HIF-2a reporter, luciferase luminescence, overnight; AID 624352, 2012; 360,000 compounds, 0.72% hits;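 active means inhibition of the luminescence signal of 40% or more relative to plate controls, in a single-dose primary screen at 18.75 µM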
TRPM1 prom inh: inhibitors of MITF-dependent TRPM1 promoter reporter, primary screen, cell-based, SK-MEL-5, single point, luciferase; SK-MEL-5 TRPM1 promoter luciferase, 24 h; inhibition, % at 12.5 µM; 330,000 compounds, 0.83% hits; AID 488899, 2010;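 active means mean inhibition across replicates of 60% or more, whatever share of single replicates reaches that level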
Hits are given with their value; 0 = inactive; - = not tested or not shown; ! = not confirmed by another sample. The list is not random: actives were taken first. Their share in the collection is about 4.3%.

SMILES | CHOP inhibitor | Peg3 prom inh | CF NFkB block | KKLEB cytotox | HIF-2a block | TRPM1 prom inh
COc1ccc(Oc2nc3c(c(=O)n(C)c(=O)n3C)n2Cc2ccccc2)cc1 | 0 | 0 | 0 | 0 | 0 | 0
Cc1nc(-c2ccncc2)sc1C(=O)Nc1ccc(Cl)cc1 | 0 | 0 | 0 | 0 | 0 | 0
CC(C)C[C@H]1CN([C@@H](CC(C)C)CN2CCCC2CN2C(=S)NC[C@@H]2Cc2ccc(O)cc2)C(=S)N1CC1CCCCCC1 (stereo partly specified) | - | 91 | 0 | 0 | 0 | 0
C=CCc1cccc(/C=N/NC(=O)CNc2ccccc2)c1O | 89 | 0 | 0 | 0 | 0 | 0
CCN1C/C(=C\c2cccc([N+](=O)[O-])c2)C(=O)/C(=C/c2cccc([N+](=O)[O-])c2)C1 | 108 | 105 | 94 | -57 | 97 | 93
CC1CCc2c(sc(NC(=S)NC(=O)c3ccccc3)c2C#N)C1 (stereo unspecified) | 71 | 0 | 0 | 0 | 0 | 0
CC(C)(c1ccccc1)c1ccc(OCCN2CCOCC2)cc1 | - | 0 | 0 | 0 | 0 | 0
O[C@@H](c1cc(C(F)(F)F)nc2c(C(F)(F)F)cccc12)[C@H]1CCCCN1 | - | 103 | 0 | 0 | 0 | 0
O=c1ccc(-c2ccccc2)nn1Cc1ccc(F)cc1 | - | 0 | 0 | 0 | 0 | 0
Cc1cc(C)cc(NC(=O)c2cccn2-c2ncc(C(F)(F)F)cc2Cl)c1 | 74 | 0 | 0 | 0 | 0 | 0
Cc1cc(C(=O)N/N=C/c2ccc(-c3cccc(Br)c3)o2)n[nH]1 | 0 | 0 | 0 | 0 | 0 | -
CN(C)CCCN1c2ccccc2Sc2ccc(Cl)cc21 | 0 | 75! | 0 | 0 | 0 | 0
COC(=O)c1cc(S(=O)(=O)N(C)C2CCCCC2)c[nH]1 | - | 0 | 0 | 0 | 0 | 0
COC(=O)COc1ccc(S(=O)(=O)N2CCOCC2)cc1C | 0 | 0 | 0 | 0 | 0 | 0
COc1ccc(-c2oc(NC(=O)CCl)c(C#N)c2-c2ccc(OC)cc2)cc1 | 0 | 102 | 0 | 0 | 0 | 0
O=c1n(Cc2ccccc2F)c2ccccc2n1Cc1ccccc1F | 74 | 0 | 0 | 0 | 0 | 0
CCOC(=O)c1ccc2ncc(C(=O)OCC)c(Nc3ccc(N4CCOCC4)cc3)c2c1 | 0 | 88 | 65 | 0 | 0 | 0
NS(=O)(=O)c1ccc(N/N=C/c2cn(-c3ccccc3)nc2-c2cccs2)c([N+](=O)[O-])c1 | 0 | 0 | 87.5 | -81.6 | 0 | 0
COc1ccc(N/N=C(\C#N)C(=N)SCc2ccccc2)cc1 | 0 | 0 | 78 | 0 | 0 | 0
COc1ccc(/C=N/NC(=O)CSc2nnc(CCCc3ccc(OC)c(C)c3)o2)cc1 | 70 | 0 | 0 | 0 | 0 | 0
COc1ccccc1CNc1nc(NCc2ccc(C(C)C)cc2)c2sccc2n1 | - | 95 | 0 | 0 | 0 | -
O=C(/C=C/c1ccco1)NC(=S)Nc1ccc(N2CCOCC2)c(Cl)c1 | 75 | 0 | 0 | 0 | 0 | 0
CC1=NN(c2nc(N)nc(/C(C#N)=C/c3ccc([N+](=O)[O-])o3)n2)C(C)(C)C1 | - | 102.1 | 0 | -69.2 | 0 | 91.1
Cc1oc2c(c(=O)c1C)C(=O)CC(c1ccccc1)C2 (stereo unspecified) | 0 | 0 | 0 | 0 | 0 | 0
COc1ccc(C(CNC(=O)c2ccc(OC)c(S(=O)(=O)N3CCCC3)c2)N2CCCC2)cc1 (stereo unspecified) | - | 0 | 0 | 0 | 0 | 0
SMILES | CHOP inhibitor | Peg3 prom inh | CF NFkB block | KKLEB cytotox | HIF-2a block | TRPM1 prom inh
O=C(CSc1nnc(CCCO)n1-c1ccccc1)Nc1nccs1 | 85.3 | 0 | 0 | 0 | 0 | 0
CC(=NNC(=S)N(Cc1ccccn1)Cc1ccccn1)c1cnccn1 | - | 54 | 0 | 0 | 0 | 80
COc1ccc(-n2c(SCC(=O)Nc3cc(C)on3)nc3c(c2=O)SC(C)C3)cc1 (stereo unspecified) | - | 0 | 0 | 0 | 0 | -
COc1ccc(OC)c(CN2C(=O)CN(S(C)(=O)=O)CC2(C)C(=O)NC(C)C)c1 (stereo unspecified) | - | - | - | - | 0 | -
COc1ccc(S(=O)(=O)N2CCCC2CNC(=O)C(=O)NCc2ccccc2Cl)cc1 (stereo unspecified) | - | 0 | 0 | 0 | 0 | 0
Cc1cccc(NC(=O)CSc2nnc(Cn3nnc(-c4ccccc4)n3)n2-c2ccccc2)c1 | 78 | 0 | 0 | 0 | 0 | 0
COc1ccc(-n2c(N)c(-c3nc4ccccc4n3C)sc2=S)cc1 | 0 | 0 | 0 | 0 | 0 | 0
COC(=O)C1=C(C)NC(=O)NC1c1cc(Cl)ccc1OC (stereo unspecified) | 0 | 0 | 0 | 0 | 0 | 0
CC(=O)NC(CC(=O)NC(C)c1ccc(Cl)cc1Cl)c1ccccc1 (stereo unspecified) | 0 | 0 | 0 | 0 | 0 | 0
Oc1ccc(O)c(-c2cnns2)c1 | 0 | 0 | 0 | 0 | 0 | 0
CC(NC(=O)Cc1ccc(S(=O)(=O)N2CCOCC2)s1)c1ccc(Br)cc1 (stereo unspecified) | - | 0 | 0 | 0 | 0 | 0
CCC(NC(=O)OCc1ccccc1)C(=O)Oc1ccc2ccc(=O)oc2c1 (stereo unspecified) | - | 0 | 0 | 0 | 0 | 0
CCC(=O)Nc1cccc(-n2nnnc2SCC(=O)N2CCCCC2)c1 | 0 | 0 | 0 | 0 | 0 | 0
Cc1cc(C)n(Cc2ccc(NC(=O)c3nn(C)cc3[N+](=O)[O-])cc2)n1 | 0 | 0 | 0 | 0 | 0 | 0
Cc1ccc(C2=Nc3ccccc3N=C(c3ccco3)C2)c(O)c1 | 72 | 0 | 0 | 0 | 0 | 0
COc1ccc(NCc2nnc(SCC(=O)Nc3nc(-c4ccccc4)cs3)n2-c2ccccc2)cc1 | 0 | 83 | 0 | 0 | 0 | 0
O=S(=O)(c1cnc[nH]1)N1CCN(C(c2ccc(F)cc2)c2ccc(F)cc2)CC1 | - | 0 | 0 | 0 | 0 | 0
Cc1ccc(C)c(-n2nnnc2SCC(=O)c2ccc3c(c2)NC(=O)CO3)c1 | 81 | 0 | 0 | 0 | 0 | 0
Cc1ccc(-c2nc(Nc3ccc(O)cc3)c3ccccc3n2)cc1 | - | 59 | 0 | 0 | 0 | 0
OC(CN(c1ccccc1)c1ccccc1)Cn1cnc2ccccc21 (stereo unspecified) | 92 | 0 | 0 | 0 | 0 | 0
CCc1ccc(CN2C(=O)c3ccccc3C2C(=O)NC(C)CC)cc1 (stereo unspecified) | - | 0 | 0 | 0 | 0 | 0
CCc1noc(C)c1C(=O)N1CCN(S(=O)(=O)c2c(C)c(C)cc(C)c2C)CC1 | - | 0 | 0 | 0 | 0 | 0
O=[N+]([O-])c1ccc(NN=Cc2ccccc2O)nc1 | - | 0 | 0 | 0 | 0 | 0
CCCCn1nnnc1C(c1cc2ccccc2o1)N(CCN(C)C)Cc1ccccc1 (stereo unspecified) | - | - | - | - | 0 | -
COC(=O)c1c(C(=O)OC)c2cccc3cc(-c4ccccc4)c4ccc1c4n32 | 82.9 | 0 | 0 | 0 | 0 | 0
